In PubChem BioAssay AID492956 (The Scripps Research Institute Molecular Screening Center, 2010):
Several values for one entry are separate records, joined by “and”; a condition that tells them apart may be missing. Equal entries are not always repeated. Out of some 340,000 compounds screened, about 3,300 (0.97%) were called active.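 Rule for the calls: active = inhibition above the mean over all tested compounds plus 3 SD (cut at about 30% in these data); inactive = the rest.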 The entries come from a sample that favours actives as a whole.

What follows are compounds tested against Platelet-activating factor acetylhydrolase 2, cytoplasmic (Homo sapiens) (UniProt Q99487) (assay: inhibition of cytoplasmic PAF acetylhydrolase 2 – biochemical, fluorescence polarization, human, primary screen (AID 492956;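 note: inhibitors block probe labeling of enzyme so polarization drops; 0% = enzyme with DMSO and 100% = wells lacking PAFAH2 protein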)). Conditions: recombinant PAFAH2, FP-rhodamine activity probe, at 3.39 µM, active compounds read high.
`CC(C)CN(C(=O)CSc1ncnc2sccc12)C1CCS(=O)(=O)C1` (stereo not given) was tested, and the inhibition was -0.68% (inactive). For `CCN(CC)c1ccc(NC(=O)CN2C(=O)NC3(CCc4ccccc43)C2=O)cc1` (stereo not given), the inhibition was -0.31% (inactive). With `Cc1ccc(Cl)cc1NC(=O)COC(=O)C1CCCCC1` the inhibition was 37.4% (active). For `COC(=O)c1ccc(CN2CCC(CO)(Cc3ccc(OC)cc3)CC2)cc1`, the inhibition was -1.13% (inactive). With `c1ccc(CCC2=NCCn3cccc32)cc1` the inhibition was -3.37% (inactive) and -2.16% (inactive). `Cc1cc(NS(=O)(=O)c2ccc(NC(=S)NC(=O)c3ccc(F)cc3Cl)cc2)no1` was tested, and the inhibition was 3.92% (inactive). With `CCOc1ccc(C(=O)Nc2cccc(SC)c2)cc1` the inhibition was -11.9% (inactive). With `COc1cccc2oc(CCc3ccccc3)cc(=O)c12` the inhibition was 6.23% (inactive). For `CSCCC(NC(=O)c1ccco1)C(=O)OCC(=O)Nc1ncc(Cl)c(C)c1Cl` (stereo not given), the inhibition was 0.63% (inactive). `Cc1ccc2oc(=O)ccc2c1` was tested, and the inhibition was 1.28% (inactive). In the case of `O=C(COC(=O)C1CC2C=CC1C2)Nc1ccccc1` (stereo not given), the inhibition is reported as 77.7% (active). `CC(=O)c1c(C)[nH]c(C(=O)OCC(=O)Nc2c(C)cccc2C)c1C` was tested, and the inhibition was 4.64% (inactive). With `COc1cc(NC(=O)COC(=O)c2cnc(C)cn2)c(C)cc1[N+](=O)[O-]` the inhibition was 4% (inactive). In the case of `Cc1ccc2c(c1)C1CN(C)CCC1N2C(=S)Nc1ccc(Cl)cc1Cl` (stereo not given), the inhibition is reported as 8.44% (inactive). For `CCC1(C)N(O)C(C)(C)C(c2ccc(OC)cc2)=[N+]1[O-]` (stereo not given), the inhibition was 2.06% (inactive). For `CN(C)c1ccc2c(=O)[nH][nH]c(=O)c2c1`, the inhibition was 0.81% (inactive). In the case of `Cc1ccc(C)c(C(=O)COC(=O)Cn2[nH]c(=O)c3ccccc3c2=O)c1`, the inhibition is reported as -1.71% (inactive). For `OC(CNC1CCCC1)COc1ccc(F)cc1` (stereo not given), the inhibition was -6.14% (inactive). In the case of `O=C(CSc1ccccc1)Nc1cccc(S(=O)(=O)N2CCOCC2)c1`, the inhibition is reported as -0.86% (inactive). `CCCc1cc(=O)n2[nH]c(SCc3ccccc3)nc2n1` was tested, and the inhibition was 58.2% (active). For `O=C(CCNC(=O)c1ccc(Cl)cc1)NC1CCCc2ccccc21` (stereo not given), the inhibition was 0.23% (inactive). `O=C(COC(=O)c1cccnc1Cl)NC12CC3CC(CC(C3)C1)C2` was tested, and the inhibition was 86.5% (active). In the case of `CC(C)(C)c1ccc(/C=C2\Oc3c(ccc(O)c3CN3CCN(CCO)CC3)C2=O)cc1`, the inhibition is reported as 82% (active). For `CCc1ccc2nc(Nc3ncc(C(C)=O)c(C)n3)nc(C)c2c1`, the inhibition was 7.02% (inactive). With `CCCC(CCC(=O)OC)(C(=O)OCC)c1csc(N)n1` (stereo not given) the inhibition was 3.59% (inactive). With `C/C(Cn1nnc2ccccc21)=N\OC(=O)c1cc(F)c(F)cc1Cl` the inhibition was 75.7% (active). In the case of `O=C(COc1ccc(Cl)cc1)Nc1ccccc1CO`, the inhibition is reported as 0.9% (inactive). `COc1cccc(/C=N/Nc2ccc(S(=O)(=O)Nc3ccccc3C(=O)O)cc2[N+](=O)[O-])c1O` was tested, and the inhibition was 27.3% (inactive). `O=C(COC(=O)c1ccco1)Nc1ccc(Cl)cn1` was tested, and the inhibition was 45.5% (active). `COc1cc(C(c2c(NC(=O)c3ccco3)sc(C)c2C)N2CCOCC2)cc(OC)c1OC` (stereo not given) was tested, and the inhibition was 2.1% (inactive). With `COc1cc(C(C)=O)ccc1OC(=O)CN1C(=O)c2ccccc2C1=O` the inhibition was 1.95% (inactive). In the case of `COc1ccc(C(=O)OCC(=O)Nc2ccc3[nH]c(=O)[nH]c3c2)c(OC)c1OC`, the inhibition is reported as 2.25% (inactive). With `CC1(C)NC(=O)N(CC(=O)Nc2cc(C(F)(F)F)cc(C(F)(F)F)c2)C1=O` the inhibition was 2.33% (inactive). In the case of `COCC1CCCN(C(=O)c2ccc3oc(C(C)C)nc3c2)C1` (stereo not given), the inhibition is reported as 2.06% (inactive). In the case of `O=C(OCC(=O)N1CCN(C(=O)c2ccco2)CC1)c1ccccc1Cc1ccccc1`, the inhibition is reported as 10.9% (inactive). For `CCOC(=O)C1=C(CNC2CCCCC2)NC(=O)NC1c1cc(C)ccc1C` (stereo not given), the inhibition was -10.1% (inactive). `O=C(O)/C=C/c1ccc(S(=O)(=O)N2CCCCCC2)cc1` was tested, and the inhibition was 0.61% (inactive). With `CC(CCc1ccccc1)NC(=O)COC(=O)c1ccc(F)cc1` (stereo not given) the inhibition was 28% (inactive). `O=C(COC(=O)c1c2c(nc3ccccc13)CCCC2)c1ccc(Br)s1` was tested, and the inhibition was -8.93% (inactive). For `CN(C)[C@@H]1C(=O)C(C(N)=O)=C(O)[C@@]2(O)C(=O)C3=C(O)c4c(O)ccc(Cl)c4[C@@H](O)[C@H]3C[C@@H]12`, the inhibition was 1.11% (inactive). In the case of `CCOc1ccc(S(=O)(=O)N2CCC(C(=O)NCC(=O)Nc3cccc(Cl)c3C)CC2)cc1`, the inhibition is reported as 8.28% (inactive). `COc1ccc(/C=C/C(=O)OCC(=O)NCc2cccs2)cc1OC` was tested, and the inhibition was 49.4% (active). For `CCCCCN1CC(O)=C(c2nc(-c3ccc(Cl)cc3)cs2)C1=N`, the inhibition was -0.6% (inactive). With `COc1ccc(C(=O)NCC(=O)N/N=C/c2cccnc2)cc1` the inhibition was -1.33% (inactive). `O=C(COC(=O)c1ccc(O)cc1O)NNC(=O)c1cccs1` was tested, and the inhibition was 6.29% (inactive). With `COc1ccc(C(=O)COC(=O)c2ccc([N+](=O)[O-])s2)cc1OC` the inhibition was 18.3% (inactive). `COc1ccc(CCNC(=O)COC(=O)C2CCCCC2)cc1` was tested, and the inhibition was 7.99% (inactive). In the case of `CCc1ccccc1NC(=O)c1ccc2c(c1)CCN2S(C)(=O)=O`, the inhibition is reported as 2.6% (inactive). For `C=CCN(C(=O)Cn1ncc2c1-c1cc(C)ccc1OC2)c1ccccc1`, the inhibition was 7.42% (inactive). `C/C=C/C=C/C(=O)OCC(=O)Nc1ccc(Cl)cc1` was tested, and the inhibition was 86.5% (active). With `CC(C)CNC(=O)COC(=O)c1ccccc1OCC(=O)Nc1ccc(Br)cc1` the inhibition was -2.18% (inactive). For `COc1ccc(OC)c(/C=C/C(=O)c2ccc3c(c2)OCO3)c1`, the inhibition was 10.8% (inactive). With `CC(C)COC(=O)n1c(=O)oc2ccc(S(=O)(=O)N3CCCCC3)cc21` the inhibition was 67.9% (active). `Cc1cc(C)c2nc(NC(=O)C3CCCO3)sc2c1` (stereo not given) was tested, and the inhibition was -3.31% (inactive). `O=C(O)CCSc1nnc(-c2ccccc2)n1-c1ccccc1` was tested, and the inhibition was -1.18% (inactive).
